# Compound activity from PubChem BioAssay.
# This is a sample that favours compounds with a hit; in the whole collection about 19% have one here.
# TGFb inhibitor: blocks TGF-b signaling | HepG2 CAGA-GFP TGF-b/SMAD3 reporter, GFP fluorescence, 18 h; TGF-beta stimulated, 500 pg/mL final | Potency, µM (top dose mostly 46.1 µM), inactives show top-dose activity, negative = inhibition, usual class: inhibitors | hit rate 1.2% among 410,000; further: potency means the concentration at half of the fitted maximal effect; on the % scale 0 is the no-effect control and ±100 the full control effect; nearly all actives have a fitted effect of over 65% in size
#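 Using HEPG2 CAGA-GFP reporter cells at 1000 cells/well, we pinned test compounds, stimulated with recombinant TGF-beta (500 pg/mL final) and measured total well GFP after 18 h.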
# TDP1 cell noCPT: qHTS for Inhibitors of human tyrosyl-DNA phosphodiesterase 1 (TDP1): qHTS in cells in absence of CPT. DT40 Tdp1-/- hTDP1 cells, no CPT, ATP luminescence, 48 h. Potency, µM (series often up to 46.2 µM), without a hit: top-dose activity change, negative = growth inhibition, usual class: inhibitors. hit rate 15% among 420,000; further: potency means the concentration at half of the fitted maximal effect; on the % scale 0 is the no-effect control and ±100 the full control effect; nearly all actives have a fitted effect of over 55% in size
#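 Cells were dispensed at 400 per well, compounds added by pin tool, plates incubated ≥48 hr at 37 °C, then CellTiter-Glo added for 30 min at room temperature before luminescence reading. Line: DT40 Tdp1-/- complemented with hTDP1; camptothecin omitted.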
# IL-1B inflam inh: inflammasome signaling inhibition, IL-1 beta readout; THP-1 LPS/ATP IL-1B secretion, AlphaLISA, 16 h; stronger effect = lower value; activity change, % at 57.5 µM; AID 743279; hit rate 4.7% among 360,000; in the data active means activity change below about -50%; inconclusive means mostly about -30% to -49%; further: on the % scale 0 is the no-effect control and ±100 the full control effect
#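 THP-1 cells pretreated 1 hr with compounds (up to 57.5 uM final), then stimulated with LPS (250 ng/mL final) plus ATP (1.25 mM final); secreted IL-1B measured by AlphaLISA after 16 hr, decreased signal indicating inhibition.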
# HepG2 tox: counter-screen for TGF-b inhibitors: cytotoxicity in HepG2 cells; HepG2 CAGA-GFP viability, ATP luminescence, 18 h; Potency, µM (series often up to 46.1 µM), for the others: at the top dose activity change, negative = cytotoxicity, actives largely listed as cytotoxic; hit rate 0.76% among 410,000; further: potency means the concentration at half of the fitted maximal effect
#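 CellTiter-Glo luminescence gave cytotoxicity after 18 hours at 37 degrees C. The cells were HepG2 CAGA-GFP in 1% FBS DMEM, stimulated with 500 pg/mL TGF-beta after compound addition. %Activity was normalised to no-cell wells (complete cell-killing) and DMSO (no toxicity), and curves were fitted and classified.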
# TDP1 cell CPT: DT40-hTDP1 cell growth loss with CPT. chicken DT40 Tdp1-/-;hTDP1 cells + 20 nM CPT, ATP luminescence, 48 h. Potency, µM (highest dose often 46.2 µM), inactives show at the highest dose activity change, negative = growth inhibition, most hits filed as inhibitors. hit rate 12% among 420,000; further: potency means the concentration at half of the fitted maximal effect; on the % scale 0 is the no-effect control and ±100 the full control effect; nearly all actives have a fitted effect of over 55% in size
#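 Chicken DT40 Tdp1-/- cells stably complemented with human TDP1 were seeded at 400 cells/well in medium containing 20 nM camptothecin, exposed to pin-transferred compounds, and grown at 37 °C for at least 48 hr. Viability was read as ATP luminescence.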
# TDP1 block: blocks human tyrosyl-DNA phosphodiesterase 1. Potency, µM (titrated, usually from 130 µM), without a hit: top-dose activity change, negative = inhibition, actives largely listed as inhibitors. recombinant TDP1, AlphaScreen DNA substrate cleavage. hit rate 0.28% among 350,000; further: potency means the concentration at half of the fitted maximal effect; on the % scale 0 is the no-effect control and ±100 the full control effect; nearly all actives have a fitted effect of over 40% in size
# Target sequence (Q9NUW8 whole entry, looked up): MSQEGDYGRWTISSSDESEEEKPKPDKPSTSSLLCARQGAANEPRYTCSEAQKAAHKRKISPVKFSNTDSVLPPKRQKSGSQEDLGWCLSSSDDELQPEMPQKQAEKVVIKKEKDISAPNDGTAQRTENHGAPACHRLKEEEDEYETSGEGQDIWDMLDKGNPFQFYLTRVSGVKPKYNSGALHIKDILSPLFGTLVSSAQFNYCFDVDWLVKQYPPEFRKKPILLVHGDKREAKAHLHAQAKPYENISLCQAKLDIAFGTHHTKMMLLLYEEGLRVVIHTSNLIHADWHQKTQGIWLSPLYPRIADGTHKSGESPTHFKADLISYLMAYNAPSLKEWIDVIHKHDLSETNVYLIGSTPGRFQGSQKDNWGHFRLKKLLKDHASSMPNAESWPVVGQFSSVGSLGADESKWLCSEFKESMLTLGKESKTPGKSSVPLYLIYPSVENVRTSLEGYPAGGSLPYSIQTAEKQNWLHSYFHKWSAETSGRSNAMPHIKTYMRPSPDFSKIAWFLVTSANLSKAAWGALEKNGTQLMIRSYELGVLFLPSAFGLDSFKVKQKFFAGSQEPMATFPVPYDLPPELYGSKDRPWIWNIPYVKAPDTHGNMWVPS
#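 AlphaScreen read-out: signal falls as enzyme removes the 3' tyrosine-FITC from a 5'-biotinylated DNA oligo (15 nM, 5 min, RT). Enzyme was E. coli-made recombinant Tdp1 at 1 nM, exposed to compound for 15 min beforehand; beads 10 ug/ml, 10 min.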
# * marks the source's active call; other numbers are inactive results; ? = inconclusive; . = not tested or not shown; [ ] = another dose, or the depositor's remark. Unless noted, the call rests on the fitted dose curve; in most records, active means well fitted curve in the direction sought with a large enough effect; inconclusive means small, poorly fitted or top-dose-only effect, or another doubt; inactive means no such curve, though single readings can be large; an effect the other way counts as inactive or inconclusive.
SMILES,TGFb inhibitor,TDP1 cell noCPT,IL-1B inflam inh,HepG2 tox,TDP1 cell CPT,TDP1 block
O=C1c2ccc(-c3ccc(Cl)c(C(F)(F)F)c3)cc2S(=O)(=O)c2cccc(C(=O)N3CCN(c4ccc(Cl)cn4)CC3)c21,13.2%,13µM*,-15.0,-0.4%,?,-15.1%
O=C(COc1ccccc1C(=O)Nc1ccccc1)NCCCCc1ccccc1,.,17.8µM*,.,.,?,.
O=C(Nc1ccccc1)[C@@]12C[C@@H]1/C(=N/O)c1ccccc1O2,.,?,.,.,?,9.4%[56.1 µM]
CCc1ccc(C(=O)c2cn(Cc3ccc(F)cc3)c3cc(OC)c(OC)cc3c2=O)cc1,?,6.51µM*,.,-12.9%,5.8µM*,3.5%
CC(C)[C@@H](C(=O)NC1CCN(Cc2ccccc2)CC1)N1C(=O)N2CCc3c([nH]c4ccccc34)[C@@]2(C)C1=O,?,13µM*,?,-16.1%,18.4µM*,.
COCCNC(=O)CCc1c(C)nc2c(c(C)nn2-c2ccc(C)c(C)c2)c1C,17.9%,16.4µM*,-7.9,5.0%,?,.
Cc1cc(O)c(C(c2ccccc2)N2CCC(C)CC2)c(=O)n1Cc1ccco1 (centres undefined),0.0%,-9.0%,.,-7.7%,-13.4%,1.9%
COc1ccc(/C(C)=N/NC(=S)NCc2ccco2)cc1,-19.4%,1.46µM*,-25.8,11.1%,2.91µM*,10.5%
CCOC(=O)c1c(C)[nH]c(C2=NNC(=Nc3ccccc3OC)SC2)c1C,-11.8%,18.4µM*,-62.2*,-0.1%,?,9.1%
CC(=O)c1ccc(N2CCN(CC(O)COC(c3ccccc3)c3ccccc3)CC2)cc1 (centres undefined),?,?,?,-30.2%,?,2.3%
CCO[C@@H]1OC(C(=O)N2CCN(Cc3ccccc3)CC2)=C[C@H](c2ccc(C(F)(F)F)cc2)[C@H]1CCCO,12.6µM*,?,-87.6*,-32.6%,?,5.1%
Cc1cc(C)c(NC(=O)CNC(=O)c2cc(C3CC3)nn2-c2ccccc2)c(C)c1,-1.3%,-4.9%,-9.0,-4.9%,-24.5%,0.2%
Cc1cccc(N2CCN(CC(=O)Nc3ccc(S(=O)(=O)N4CCOCC4)cc3)CC2)c1C,?,9.2µM*,-6.5,-10.0%,14.6µM*,3.3%
O=C(CCCN1C(=O)S/C(=C\C=C\c2ccccc2)C1=O)Nc1ccc(O)cc1,0.0%,?,-77.5*,-12.1%,?,5.3%
CC(=O)C(=O)O,.,.,.,.,.,-1.6%
CCc1ccc(NC(=O)Cn2cnc3nc4c(cc3c2=O)CCCC4)cc1,-3.4%,?,.,8.1%,-27.6%,5.3%
Cc1ccc(Cn2c(CO)cnc2SCC(=O)Nc2cccc(F)c2)cc1,-5.0%,-4.7%,.,-33.7%,-15.7%,2.8%
Oc1ccc(/C=N/Nc2cc(N3CCOCC3)nc(N3CCOCC3)n2)cc1,27.4%,20.6µM*,?,-43.8%,16.4µM*,.
CC1CCN(c2ccc3c(c2)S(=O)(=O)c2cccc(C(=O)NC[C@@H]4CCCO4)c2C3=O)CC1,-0.3%,?,35.3,3.3%,13µM*,-1.0%
CCN(CC)CCn1c2ccccc2c(=O)c2c(O)ccc(O)c21,-4.6%,20.6µM*,-2.7,20.1%,7.31µM*,.
O=C(COc1ccc(Br)cc1Cl)NC1CCN(Cc2ccccc2)CC1,?,?,-81.1*,-27.3%,?,2.8%
Cc1cccc(N2CCN(C(=O)c3cccn4c(=O)c5cc(Cl)ccc5nc34)CC2C)c1 (centres undefined),-10.3%,?,.,2.1%,18.4µM*,6.4%
O=C1CCc2cc(S(=O)(=O)Nc3ccc4c(c3)CCC4)ccc2N1,.,.,.,.,.,-0.9%
CC(C)C[C@@H](COCc1ccc(F)cc1)N1CCN(C(=O)c2cccc(C(F)(F)F)c2)CCC1=O,.,?,-13.1,.,?,.
CCN(CC)S(=O)(=O)c1ccc2c(c1)c(=O)c(C(=O)N1CCN(c3ccc(OC)cc3)CC1)cn2C,?,?,.,-20.0%,-0.5%,0.0%
SMILES,TGFb inhibitor,TDP1 cell noCPT,IL-1B inflam inh,HepG2 tox,TDP1 cell CPT,TDP1 block
O=C(NCCc1csc(-c2ccc(C(F)(F)F)cc2)n1)c1cccs1,7.4%,18.4µM*,-28.8,-23.0%,?,5.4%
O=C(COC(=O)c1cc([N+](=O)[O-])ccc1N1CCOCC1)c1ccc(Br)cc1,-34.5%,?,?,-0.1%,-14.7%,5.5%
Cc1cc(C)n(CCc2nc3c4ccccc4nc(SCc4ccc(Cl)cc4)n3n2)n1,6.3%,4.4%,.,4.9%,7.4%,2.5%
CC(C)c1ccc(CNc2ccc3c(c2)ncn3C)cc1,?,?,0.0,-32.3%,23.1µM*,.
Cc1ccc(OCc2nnc(SCC(=O)C(C)(C)C)n2Cc2ccco2)cc1,8.6%,16.4µM*,-10.5,0.1%,?,4.1%
CCOc1ccc(CCNC(=O)CN2C(=O)COc3ccc(S(=O)(=O)N4CCCC4)cc32)cc1,?,?,.,-2.5%,?,4.6%
O=C(O)c1c2c(nc3ccccc13)/C(=C/c1cccc([N+](=O)[O-])c1)CCC2,19.5%,1.5%,7.4,-1.2%,4.2%,9.2%[0.0935 µM]
O=C(CC1C(=O)NCCN1Cc1ccccc1C(F)(F)F)NC1CCC1 (centres undefined),9.9%,?,-10.1,-13.7%,-35.0%,1.7%
CC(Oc1ccc(F)cc1)C(=O)N(Cc1ccccc1)c1c(N)n(Cc2ccccc2)c(=O)[nH]c1=O (centres undefined),-5.2%,2.3%,13.8,1.3%,2.9%,0.8%
COc1ccc(C(=O)NC(=S)NNC(=O)c2ccc3ccccc3n2)cc1,-26.2%,18.4µM*,47.6,-38.3%,?,-11.9%
Cc1sc2nc(SCCN(C)C)n(-c3ccccc3)c(=O)c2c1-c1ccc(F)cc1,3.1%,25.9µM*,-16.6,-31.2%,18.4µM*,4.0%[0.0935 µM]
CCc1ccc(S(=O)(=O)c2nnn3c2nc(NCc2cccc(OC)c2)c2cc(Cl)ccc23)cc1,-6.8%,?,.,-17.4%,?,-2.0%
CC(Oc1ccc(F)cc1)C(=O)Nc1cccc(-c2nn[nH]n2)c1 (centres undefined),-18.7%,20.4%,-7.3,-1.2%,-22.1%,4.9%
CCOC(=O)C1=C(C)NC(=S)N(C(C)=O)C1c1ccc(Cl)cc1 (centres undefined),?,-13.5%,-14.5,-32.4%,16.4µM*,14.0%[56.1 µM]
Cc1cccc(-n2c(SCC(=O)N3CC(=O)Nc4ccccc43)nc3ccccc3c2=O)c1C,-15.5%,18.4µM*,-62.4*,-16.2%,?,1.9%
COc1ccc(-c2nc3ccccc3o2)cc1NC(=O)COc1ccc(C(C)(C)C)cc1,1.5%,16.4µM*,.,-23.3%,?,-4.0%[12.3 µM]
CSC1=NCCN1C(=O)C12CC3CC(CC(C3)C1)C2,-12.0%,?,-12.1,-1.5%,?,-1.2%
COc1ccc(-c2nn(C)c3sc(C(=O)N4CCN(c5ccccc5F)CC4)cc23)cc1OC,12.3%,?,.,-15.2%,?,-2.3%
CC(=O)C1=C(C)NC(SCC(=O)c2cc(Cl)ccc2Cl)=C(C#N)C1c1ccco1 (centres undefined),?,?,?,-7.5%,?,-2.1%
